This is an account of results in PubChem BioAssay AID686971 (National Center for Advancing Translational Sciences (NCATS), 2013).

The whole screen tested about 360,000 compounds, of which about 7,500 (2.1%) were called active. Where a call stands in place of a potency, no number is given. About 8% were inconclusive and are not listed. This is one part of a sample in which actives are shown more often than they occur. The call rests on the fitted dose curve; in most records, active means well fitted cell-killing curve with a large enough effect; inconclusive means small, poorly fitted or top-dose-only effect, or effect the other way, or another doubt; inactive means no such curve, though single readings can be large or run the other way.
Potency means the concentration at half of the fitted maximal effect.

This test in a line: qHTS for induction of synthetic lethality in tumor cells producing 2HG: qHTS for the HT-1080-IDH1KD cell line. As to conditions: HT-1080 IDH1 knockdown viability, ATP luminescence, 48 h; series mostly up to 46.1 µM. An excerpt:
Unbiased genomic sequencing for 22 glioma genomes found recurrent mutation of IDH1 on chromosome 2q33, a gene encoding the cytosolic isoform of IIDH1 associated with the tri-carboxylic acid cycle (TCA) that catalyzes the oxidative decarboxylation of isocitrate, yielding alpha-ketoglutarate and CO2 via NADP+ to NADPH conversion. Subsequent studies confirmed the recurrent IDH mutations in up to 70% of secondary gliomas and in 10% of AML cases. In addition, the somatic mutation of cancer-associated IDH1 is a point mutation resulting in various amino-acid substituents at Arginine132 (IDH1 R132), a key residue found in the enzyme's active site that when mutated, results in the loss-of-function in metabolizing isocitrate but confers a gain-of-function to produce the oncometabolite 2-hydroxyglutarate (2HG). This in effect defines IDH1 as an oncogene and provides an extraordinary opportunity to discover chemical probes against mutant IDH1 that may translate into much needed new therapies for glioma and AML patients.
This assay aims to perform a synthetic-lethal screen for chemical probes specific for 2HG-producing tumor cells using matched paired cell lines (1) HT-1080-NT fibrosarcoma cell line that overproduces 2HG and (2) HT-1080-IDH1KD cell line which has IDH1 expression knocked-down. Desirable compounds are toxic to the NT fibrosarcoma cell line but not to the IDH1KD cell line. The data in this AID corresponds to the results of the qHTS against the HT-1080 IDH1KD cell line.
[1] Dang L, Jin S, Su SM. IDH mutations in glioma and acute myeloid leukemia. Trends of Mol Med. 2010; 16(9): 387-97.
[2] Dang L et al. Cancer-associated IDH1 mutations produce 2-hydroxyglutarate. Nature. 2010; 465(7300):966.
Molecular Libraries Probe Production Centers Network [MLPCN]
NIH Chemical Genomics Center [NCGC]
Assay Submitter (PI): Lenny Dang Ph.D., Agios Pharmaceuticals
Suspensions of trypsinized HT-1080-IDH1KD cells were dispensed into white, tissue culture-treated, solid 1536-well plates at 5uL/well (750 cells/well final concentration) in RPMI medium supplemented with 5% FBS. Plates were incubated at 37 degrees C for 2 hours, after which 23 nL of compounds or DMSO were delivered to each well using a pin tool. Plates were then incubated at 37 degrees C for an additional 48 hours. CellTiter-Glo viability reagent (Promega) was dispensed into wells (2.5uL/well) and incubated at room temperature for 10 minutes. The plates were measured on a PerkinElmer ViewLux plate reader for luminescent signal (clear filter, 1 sec exp.). DMSO-treated control wells and media-only (no cells) control wells were used to normalize %Activity of identified toxic compounds; DMSO-treated wells corresponded to 0%Activity (100% viability), while media-only controls were used to normalize 100%Activity (0% viability). To minimize variability between cell lines, both HT-1080-NT and HT-1080-IDH1KD lines were dispensed and treated with identical compound series in single batches.
Concentration-response curves were fitted to the signals arising from the resulting luminescence. The concentration-effect curves were then classified based on curve quality (r2), response magnitude and degree of measured activity, and compounds were subsequently categorized based on their curve class.
On the technique in general: In qHTS, concentration-response curves come from the screen itself.
As for `O=C(NCc1nnnn1-c1ccc(Cl)cc1)c1ccc2c(c1)OCO2`, the Potency entry was “inactive”. The result for `N=c1c2c(-c3ccccc3)c(-c3ccccc3)n(Cc3ccccc3)c2ncn1CCCO` reads 5.62 µM (active); that for `O=c1c2sccc2nc(SCc2cc(=O)n3ccccc3n2)n1-c1ccc(Br)cc1`, “inactive”. The result for `CCOC(=O)[C@]12CCCC=C1N(CCC1=CCCCC1)C(=O)[C@H](CC(=O)N1CCN(C(=O)c3ccco3)CC1)C2` reads “inactive”; that for `COc1ccc(C(CNC(=O)CSc2ccccc2)N2CCOCC2)cc1` (centres undefined), “inactive”. On to `Cc1[nH]c2ccccc2c1C(=O)CN1CC(C)CC(C)C1` (centres undefined), for which the Potency was 18.4 µM (active). The result for `CC(=O)c1ccc(Nc2nc(C(N)c3ccccc3Cl)cs2)cc1` (centres undefined) reads “inactive”; that for `COc1ccc(C(CNC(=O)c2ccc(OCc3cscn3)cc2)N2CCCC2)cc1` (centres undefined), “inactive”. With `Cc1ccc(OCC(=O)Nn2cnc3ccccc32)cc1`, the Potency entry is “inactive”. In the case of `Cc1cccc(C=CC(=O)c2ccc(Cl)cc2)c1`, the Potency result is “inactive”. `Clc1ccc(-c2cc(C3CCNCC3)[nH]n2)c(Cl)c1`: the Potency is 23.1 µM (active). For `O=C1NC[C@H](CCCCN2C[C@H](Cc3ccc(O)cc3)N(CCc3ccccc3)C(=O)C2=O)N(CCc2ccccc2)C1=O`, the Potency result was “inactive”. The result for `COc1cccc(C(O)c2ncc(-c3ccc4ccccc4c3)[nH]2)c1` (centres undefined) reads “inactive”; that for `COc1ccc(CN2C(=O)C(CC(=O)NCc3cccc4ccccc34)CC(C(=O)N3CCOCC3)=C2C)cc1` (centres undefined), “inactive”; that for `Cc1ccc(Cc2c(-c3ccc(Cl)cc3)nc3c4ccccc4ccn23)cc1`, “inactive”.

Turning to `O=C(CNC(=O)N1CC(=O)Nc2ccccc21)Nc1ccc(Br)cc1F`, the Potency entry is “inactive”. The result for `COc1ccccc1-c1n[nH]nc1C1=CC(=O)CC(C)(C)C1` reads “inactive”. The result for `O=C(NCc1ccc(F)cc1F)[C@@H]1CCCN1C(=O)[C@@H]1CCCN1C(=O)c1cccc(Cl)c1` reads “inactive”; that for `CCc1ccccc1OCC(=O)Nc1nnc(C2CC2)s1`, “inactive”. The result for `CCN1CCC(O)(/C=C/c2ccc(C)cc2)C(C(=O)/C=C/c2ccc(C)cc2)C1` (centres undefined) reads 11.6 µM (active); that for `CCCCCCN1CCN(C2CN(Cc3cn(CCCCCC)nn3)S(=O)(=O)C2)CC1` (centres undefined), “inactive”. Regarding `O=C(Cc1csc(Nc2nc(=S)[nH]c3ccccc23)n1)NCCCN1CCN(c2cccc(Cl)c2)CC1`, the Potency is 20.6 µM (active). The result for `O=C(NC1CCCC1)C1c2ccccc2OCC(=O)N1CC(F)(F)F` (centres undefined) reads “inactive”.

Regarding `COc1ccc(C(=O)N2CCCCC2c2cc(C(=O)Nc3ccccc3)no2)cc1` (centres undefined), the Potency entry was “inactive”.

Turning to `NS(=O)(=O)c1ccc(CNC(=O)c2cc(S(=O)(=O)N3CCOCC3)ccc2N2CCCC2)cc1`, the Potency result was “inactive”. The result for `COc1ccc(CNS(=O)(=O)c2cc(-c3cc(C)no3)ccc2C(C)C)cc1` reads 3.66 µM (active); that for `OC[C@@H]1CN(C2CCCC2)C[C@H](n2cnc3c(NC4CCC4)ncnc32)O1`, “inactive”. The result for `Cc1cc(NC(=O)c2ccc(F)cc2)ccc1NC(=O)c1ccco1` reads “inactive”; that for `COc1ccccc1Cc1c(-c2ccc(Cl)cc2)nc2c3ccccc3ccn12`, “inactive”. The result for `Cn1cnc(S(=O)(=O)N2C[C@@H](O)COC[C@@H]3O[C@H](CC(=O)NC4CCC4)CC[C@H]32)c1` reads “inactive”; that for `CC1(C(=O)NS(=O)(=O)Cc2cccc(Cl)c2)CCN1C(=O)Cc1ccc(Cl)cc1Cl` (centres undefined), “inactive”; that for `C/C(=N\Nc1ccc(Cl)nn1)c1ccccc1O`, 3.26 µM (active). For `C=CCOc1ccccc1CNn1c(C)n[nH]c1=S`, the Potency entry was “inactive”. The result for `CC1(C)OC(=O)C2=C(CC(c3ccccc3)OC2CCc2ccccc2)O1` (centres undefined) reads “inactive”; that for `COc1ccc(-c2nn(-c3ccccc3)cc2CN2CCCO2)c(F)c1`, “inactive”; that for `Oc1ccc(N2CCN(C(=S)NCc3ccccc3)CC2)cc1`, 16.4 µM (active). The result for `O=C(CSc1ccccc1)Nc1ccc(C(=O)Nc2cccc(O)c2)cc1` reads “inactive”. The result for `COc1cccc(/C=C2\C=C(c3ccc(C)cc3)OC2=O)c1OC(C)=O` reads “inactive”; that for `CC1CN(C(=O)CCC(=O)NCc2cccnc2)c2ccccc2O1` (centres undefined), “inactive”; that for `O=C(/C=C/Sc1ncn[nH]1)c1ccc(Cl)cc1`, 5.8 µM (active). As for `COc1ccc(-c2nnc(NC(=O)CS(=O)(=O)c3ccc(Cl)cc3)o2)c(OC)c1`, the Potency result was “inactive”. The result for `CC(C)(C)c1ccc(C(=O)NCCn2c(N)c(C#N)c3nc4ccccc4nc32)cc1` reads 16.4 µM (active); that for `COc1ccc(S(=O)(=O)N2CCN(CC(=O)N3CCNC3=O)CC2)cc1OC`, “inactive”.

With `CCOc1cc(/C=N/NC(=O)c2c(C)nc3ccc(Cl)cn23)ccc1O`, the Potency entry is “inactive”.

On to `CCCS(=O)(=O)NC(=O)C1(C)CCCN(C(=O)c2cccs2)C1` (centres undefined), for which the Potency entry is “inactive”.

For `COc1ccc(/C=N/NC(=O)CNC(=O)c2ccc(S(=O)(=O)N3CCCC3)cc2)c(OC)c1`, the Potency entry is “inactive”. The result for `Cc1ccc(NC(=O)c2cccs2)cc1S(=O)(=O)N(C)C` reads “inactive”; that for `CNc1cncc(-c2ccc(NS(C)(=O)=O)cc2)n1`, 5.8 µM (active); that for `Cc1onc(-c2c(Cl)cccc2Cl)c1C(=O)NNC(=O)c1c(-c2c(Cl)cccc2Cl)noc1C`, “inactive”.
